Active and inactive are the calls of the source. Rule for the calls: active = hit-call score of the fitted dose curve at least 0.9, where 1 is the maximum; inactive = score below 0.9.

We go through 40 compounds from PubChem BioAssay (EPA / NIEHS).

The nature of the test: APR_HepG2_p53Act_72hr: Apredica 72-hour HepG2 Assay for p53 Activation (AID 2282923).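 Note: average cellular p53 protein immunofluorescence intensity in HepG2 cells.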 The note with it: high-content imaging, actives raise or lower the signal. The method, then:
APR_HepG2_72hr is a cell-based, multiplexed-readout assay that uses HepG2, a human liver cell line, with measurements taken at 72 hours after chemical dosing in a 384-well plate.APR_HepG2_p53Act_72hr is one of 10 assay component(s) measured or calculated from the APR_HepG2_72hr assay. It is designed to make measurements of dna content, a form of viability reporter, as detected with fluorescence intensity signals by HCS Fluorescent Imaging technology.Data from the assay component APR_HepG2_p53Act_72hr was analyzed into 1 assay endpoint. This assay endpoint, APR_HepG2_p53Act_72hr, was analyzed with bidirectional fitting relative to DMSO as the negative control and baseline of activity. Using a type of viability reporter, measures of protein for gain or loss-of-signal activity can be used to understand the signaling at the pathway-level as they relate to the gene TP53. Furthermore, this assay endpoint can be referred to as a primary readout, because this assay has produced multiple assay endpoints where this one serves a signaling function. To generalize the intended target to other relatable targets, this assay endpoint is annotated to the dna binding intended target family, where the subfamily is tumor suppressor.
Cells were treated with dimethyl sulfoxide (DMSO) as a solvent control at a final concentration of 0.5% v/v or with compounds in DMSO with a resulting final DMSO concentration of 0.5% v/v. Compound treatment was done at concentrations of 0.39, 0.78, 1.56, 3.12, 6.24, 12.5, 25, 50, 100, and 200 uM in duplicate on each plate. Cells were treated with compounds for 1, 24, or 72 hr. Carbonyl […] m-chloro-phenylhydrazone (CCCP) and taxol were used as positive controls for mitochondrial function and cytoskeletal stability, respectively; DMSO served as the negative control for this experiment. Cells were fixed by the direct addition of 50 uL formaldehyde in Hank's Balanced Salt Solution (HBSS) to a final concentration of 3.7%. After incubation in the fixation medium for 30 min at room temperature (293-298 K), cells were rinsed twice with HBSS and treated with cell permeabilization buffer (16 uL of 0.5% Triton X-100) for 10 min at room temperature (293-298 K) before labeling. For mitochondrial membrane potential and mitochondrial measurements, pre-fixed cells were incubated with 50 uL of MitoTracker Red CMXRos (Invitrogen) at a concentration of 250 nM for 30 min before fixation. In the remaining cases, post-fixed cells were labeled by incubation with a multiplexed mixture of primary antibodies in HBSS for 60 min at room temperature (293-298 K) to detect immunoreactivity of c-Jun (1:500), phospho-histone H3 (1:100), phospho-histone H2A.x (1:200), p53 (1:400), alpha-tubulin (1:200) and Hoechst 33342 (2 ug/mL). Cells were labeled for multiplexed imaging on two separate plates: a) Hoechst 33342, MitoTracker Red, phospho-histone H3, and alpha-tubulin, and b) Hoechst 33342, phospho-histone H2A.x, and c-Jun. A final rinse with HBSS (50 uL) was performed before analysis. The primary and secondary antibodies for the proteins were phospho-histone H3 (rabbit anti-phospho-histone H3 and FITC-donkey anti-rabbit IgG), phospho-histone H2A.x (mouse anti-phospho-histone H2A.x and FITC-donkey anti-mouse IgG), c-Jun (rabbit anti-phospho-c-Jun and Cy3-donkey anti-rabbit IgG), p53 (sheep anti-p53 and Cy5-donkey anti-sheep IgG), alpha-tubulin (mouse anti-alpha-tubulin and Cy5-donkey anti-mouse IgG). These antibodies are available as the CellCiphr HepG2 assay kit (Millipore).Digital images of each well were captured using a Cellomics ArrayScan VTI (Thermo Scientific Cellomics) (0.8 NA objective, 0.63x optical coupler, and XF-93 filter set) at 20x magnification. The images were acquired using the autofocus feature of the ArrayScan instrument, which entails the following steps. First, the camera focuses on channel 1 (Hoechst 33342), where nuclei are identified. Second, a Z offset of 1 um is used for capturing mitochondria (MitoTracker Red). […]
On to `CCOC(=O)COc1cc(-n2ncc(C(F)(F)F)c(C)c2=O)c(F)cc1Cl`, for which the outcome was inactive.
In the case of `C[C@]12C[C@H](O)[C@H]3[C@@H](CCC4=CC(=O)CC[C@@]43C)[C@@H]1CC[C@@H]2C(=O)CO`, the compound was classed as inactive.
`CCC(O)=C1C(=O)CC(C(=O)O)CC1=O` (stereo not given): the call was inactive.
As for `CCC(C)OC(=O)N1CCCCC1CCO` (stereo not given), the call was inactive.
Still for that read-out and setting: then `CC(C)(C)[C@@H](O)[C@@H](Cc1ccc(Cl)cc1)n1cncn1`, with “inactive”; and `Cc1nn(C)c(Oc2ccccc2)c1C=NOCc1ccc(C(=O)OC(C)(C)C)cc1`, with “inactive”.
Consider `COC(=O)c1ccc(CNS(C)(=O)=O)cc1S(=O)(=O)NC(=O)Nc1nc(OC)cc(OC)n1`, for which the outcome was inactive.
With `CCN(Cc1c(F)cccc1Cl)c1c([N+](=O)[O-])cc(C(F)(F)F)cc1[N+](=O)[O-]`, the compound was classed as inactive.
On to `COC(=O)c1c(Cl)nn(C)c1S(=O)(=O)NC(=O)Nc1nc(OC)cc(OC)n1`, for which the outcome was inactive.
On the same count and under the same terms, then `C[C@]12CC[C@@H]3c4ccc(O)cc4C[C@@H](CCCCCCCCCS(=O)CCCC(F)(F)C(F)(F)F)[C@H]3[C@@H]1CC[C@@H]2O` (stereo not given in full), with “inactive”.
As for `C#CCOC(=O)[C@@H](C)Oc1ccc(Oc2ncc(Cl)cc2F)cc1`, the compound was called inactive.
For `CC(C)CCCCCCc1ccc(O)cc1`, the AC50 (in general, the midpoint of the concentration-response curve, whichever way the signal moves) was 29.7 µM (active).
Turning to `O=C(O)c1ccccc1`, the compound was called inactive.
Still for that read-out and setting: then `COC(=O)c1cccc(C)c1S(=O)(=O)NC(=O)Nc1nc(OCC(F)(F)F)nc(N(C)C)n1`, with “inactive”; and `O=C(c1ccc(O)cc1O)c1ccc(O)cc1O`, with “inactive”.
As to `C=CCOC(Cn1ccnc1)c1ccc(Cl)cc1Cl` (stereo not given), the outcome was inactive.
Turning to `CCCN(CCC)C(=O)SCC`, the call was inactive.
As for `O=C(c1ccccc1)C1CCCCC1`, the result was inactive.
`CCCCC(CC)CN1C(=O)C2C3C=CC(C3)C2C1=O` (stereo not given): the compound was classed as inactive.
`c1ccc(Nc2ccccc2)cc1`: the call was inactive.
On to `CC(=O)[C@H]1CC[C@H]2[C@@H]3CCC4=CC(=O)CC[C@]4(C)[C@H]3CC[C@]12C`, for which the concentration at half-maximal activity (AC50) was 97.2 µM (active).
Turning to `CCOC(=O)C(C)Oc1ccc(Oc2nc3ccc(Cl)cc3o2)cc1` (stereo not given), the compound was classed as inactive.
For the compound `O=C(Nc1ccc([N+](=O)[O-])cc1Cl)c1cc(Cl)ccc1O`, the compound was classed as inactive.
As to `CCCCOC(=O)C(C)Oc1ccc(Oc2ccc(C(F)(F)F)cn2)cc1` (stereo not given), the compound was classed as inactive.
In the case of `CC1(C)C(C=C(Cl)Cl)C1C(=O)OCc1cccc(Oc2ccccc2)c1` (stereo not given), the result was inactive.
As for `CCCCCCC(C)OC(=O)COc1nc(F)c(Cl)c(N)c1Cl` (stereo not given), the call was inactive.
Same read-out and setting: then `N[C@@H](Cc1cc(I)c(Oc2ccc(O)c(I)c2)c(I)c1)C(=O)O`, with “inactive”; and `CCOC(=O)NCCOc1ccc(Oc2ccccc2)cc1`, with “inactive”.
With `CC(C)(c1ccc(O)cc1)c1ccc(O)cc1`, the compound was called inactive.
In the case of `COC(=O)CSc1cc(N=c2sc(=O)n3n2CCCC3)c(F)cc1Cl`, the call was inactive.
Turning to `COC(=O)c1ccc(I)cc1S(=O)(=O)NC(=O)Nc1nc(C)nc(OC)n1`, the compound was classed as inactive.
In the case of `COC(=O)c1ccccc1S(=O)(=O)NC(=O)Nc1nc(OC(F)F)cc(OC(F)F)n1`, the compound was called inactive.
Consider `COC(=O)c1ccccc1C(=O)O`, for which the result was inactive.
On to `CCCOC(=O)c1ccc(C(=O)OCCC)nc1`, for which the outcome was inactive.
`CCNc1nc(N)nc(Cl)n1`: the result was inactive.
With `OB(O)O`, the outcome was inactive.
Same read-out and setting: under `CCCCOC(=O)[C@@H](C)Oc1ccc(Oc2ccc(C(F)(F)F)cn2)cc1` stands “inactive”.
Turning to `CC(=O)S[C@@H]1CC2=CC(=O)CC[C@]2(C)[C@H]2CC[C@@]3(C)[C@@H](CC[C@@]34CCC(=O)O4)[C@H]12`, the half-maximal activity concentration (AC50) was 40.3 µM (active).
As for `CCCOC(=O)NCCCN(C)C`, the result was inactive.
Take `COCCO`: the compound was called inactive.
